Screening results as filed in PubChem.
In the library only some 9.3% were active in any assay of this set; here they are far more common.
HCV inh: blocks hepatitis C virus. Huh7.5.1 HCVcc-Cre infection, luciferase reporter, 44 h. hit rate 3.4% among 340,000. Potency, µM (highest dose often 41.8 µM), hits mostly inhibitors
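Cells seeded at 1,000/well and cultured 4 h, then compounds added followed by HCVcc-Cre virus (~0.5 moi). After 44 h further culture, luciferase substrate was added, plates held 15 min at room temperature, and luminescence read for 15 sec.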
VACV Venus inh: vaccinia inhibition (Venus reporter) | Vaccinia virus Venus reporter expression, fluorescence | AID 720580 | hit rate 0.46% among 330,000 | Potency, µM (titrated, usually from 36.5 µM), actives largely listed as inhibitors; calls by dose curve; tested in A549 cells; also: nearly all actives have a fitted effect of over 30% in size
FMDV inh: antivirals against foot and mouth disease virus | FMDV antiviral cell-based qHTS | AID 1159524 | Potency, µM (series often up to 57.9 µM), hits mostly inhibitors | hit rate 1.2% among 410,000; calls by dose curve; tested in HEK293T cells; also: read-out not given here; nearly all actives have a fitted effect of over 45% in size
Sm TGR block: blocks Schistosoma mansoni thioredoxin glutathione reductase; Q962Y6; purified TGR, DTNB reduction, TNB absorbance 405 nm; Potency, µM (highest dose often 114 µM), actives largely listed as inhibitors; hit rate 3% among 360,000; also: nearly all actives have a fitted effect of over 60% in size
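First, TGR (20 nM dispensed) and NADPH were mixed with compound. Second, a 15 min room-temperature incubation followed. Third, further NADPH and then DTNB were added to start the reaction. Finally, TNB absorbance was monitored kinetically.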
Vaccinia mCherry: vaccinia inhibition (mCherry reporter). Vaccinia virus mCherry reporter infection, fluorescence. Potency, µM (top dose mostly 36.5 µM), hits mostly inhibitors. hit rate 0.63% among 310,000; calls by dose curve; tested in A549 cells; also: nearly all actives have a fitted effect of over 35% in size
HCMV inh: inhibitors of human cytomegalovirus; HFF cells, HCMV-luciferase reporter, 72 h; stronger effect = lower value; activity change, negative = inhibition, % at 57.5 µM; hit rate 4.5% among 410,000; AID 1259415; in the data active = activity change below about -60%; inconclusive = no clear call, values can overlap the other calls; inactive = above about -39%
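Human foreskin fibroblasts infected with luciferase-reporter HCMV at MOI 1 PFU/cell, compounds at two doses. Luciferase measured 72 h post infection; normalized to buffer-only basal and Salinomycin (10uM) controls.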
A number is an active result; - = inactive; ? = inconclusive; . = no result shown; ! = not confirmed by another sample; [ ] = remark or other dose. Unless noted, calls follow the shape of the dose curve; as a rule, active = well fitted curve in the direction sought with a large enough effect; inconclusive = small, poorly fitted or top-dose-only effect, or another doubt; inactive = no such curve, though single readings can be large; an effect the other way counts as inactive or inconclusive.

SMILES | HCV inh | VACV Venus inh | FMDV inh | Sm TGR block | Vaccinia mCherry | HCMV inh
CN(C)CCNc1ccc(Cl)cc1[N+](=O)[O-] | - | - | - | - | - | -
O=C(c1ccccc1)C1OC1C(=O)c1ccccc1 (stereo unspecified) | - | - | - | . | ? | -
Cc1sc2ncnc(Nc3ccccc3)c2c1C | ? | ? | - | - | ? | -
CCOC(=O)c1ccc(N2C(=O)CC(N3CCN(Cc4ccccc4)CC3)C2=O)cc1 (stereo unspecified) | - | - | - | - | . | -
Cc1ccc2oc(/N=C(\N)NC(=O)C(C)(C)C)nc2c1 | - | - | 35µM | - | - | -90
CC(=O)N1CCc2cc(Br)cc(S(=O)(=O)N3CCC(C(=O)N(C)c4cc(C)ccc4C)CC3)c21 | . | - | - | - | - | -
CCOc1cc(NC(=S)NCCCN2CCOCC2)c(OCC)cc1NC(=O)C1CCCCC1 | - | . | - | - | . | -
CC(C)CC(N)c1csc(NC(=O)Nc2ccccc2Cc2ccccc2)n1 (stereo unspecified) | . | ? | - | . | ? | -
O=C(CN1CCOCCOCCOCC1)Nc1ccccc1 | - | - | . | - | - | -
Cc1cc(C(=O)COC(=O)c2ccc(O)cc2O)c(C)n1-c1ccc(OC(F)F)cc1 | 10µM | - | ? | - | - | -63
O=c1[nH]c(CSc2nc3ccccc3o2)nc2c1cnn2-c1ccccc1 | - | - | - | - | . | -
COc1ccc(CNC(=O)c2cnc(N3CCOCC3)c3ccccc23)cc1 | . | - | - | - | - | -109.3
O=C(Nc1nc2n(n1)C(c1ccc(F)cc1)C=C(c1ccccc1)N2)c1cccc([N+](=O)[O-])c1 (stereo unspecified) | . | - | - | - | - | -
C/C(=N\NC(=O)C1CC1(c1ccccc1)c1ccccc1)c1cccc([N+](=O)[O-])c1 (stereo unspecified) | ? | - | - | - | - | -
COc1ccc2c(c1)CCC1C2=NN(/C(C)=C/C(C)=O)C1c1cccc(F)c1 (stereo unspecified) | 11.2µM | - | - | - | - | -
COC(=O)c1cc(NC(=O)CSc2nc(C)cc(=O)[nH]2)cc(C(=O)OC)c1 | - | - | - | - | - | -
O=C(NCCN1CCN(c2ccccc2)CC1)Nc1ccccc1Cl | - | . | - | - | . | -
COCCN(C(=O)CCc1ccccc1OC)c1nnc(-c2cccnc2)s1 | - | . | ? | - | . | -61
CCCCC[C@H](O)/C=C/[C@H]1C=CC(=O)[C@@H]1C/C=C\CCCC(=O)O | -[8.37 µM] | -[3.33 µM] | -[6.7 µM] | 40µM | -[3.33 µM] | .
Cc1cc(CNC(=O)c2cccc([N+](=O)[O-])c2C)c2ccccc2n1 | ? | - | 14.1µM | - | - | -73.3
CCN(C(C)=O)c1cnc(C=NNC(N)=S)c2ccccc12 | 6.3µM | ? | - | . | ? | -97
CCN(C)Cc1c(C(=O)N2CCc3ccccc3C2)nc2ccc(Cl)cn12 | - | . | - | 35µM | . | -
COCCNc1oc(/C=C/c2cccc(OC)c2)nc1S(=O)(=O)c1ccccc1 | . | - | - | . | - | -
CCOC(=O)N1CCN(C(=O)C2CCN(C(=O)Nc3ccccc3)CC2)CC1 | - | - | - | . | - | -
COc1ccc(C(=O)C2CCN(C(=O)c3ccc(F)cc3)CC2)cc1 | 25.1µM | - | - | - | - | ?
SMILES | HCV inh | VACV Venus inh | FMDV inh | Sm TGR block | Vaccinia mCherry | HCMV inh
OCC[C@@H]1C[C@H](O)[C@@H](O)[C@]2(OCCc3cc(C(F)(F)F)ccc32)O1 | . | - | - | . | ? | -
COc1ccc(CNc2nc(S(=O)(=O)c3ccccc3)c(Cl)s2)cc1OC | ? | - | 14µM | - | ? | -95
COCc1c(C(=O)OCC(=O)N2c3ccccc3CC2C)oc2ccccc12 (stereo unspecified) | - | . | - | - | . | -
O=C(Nc1ccc(Br)cc1)c1ccc(F)c(S(=O)(=O)N2CCc3ccccc32)c1 | . | ? | ? | - | - | -92
Cc1cccc(CN2CCN(C(=O)CCl)CC2)c1 | ? | - | 35µM | 35µM | - | -
COc1ccc(C(=O)Nc2nnc(SCC(=O)Nc3ccc(NC(C)=O)cc3)s2)c(OC)c1 | - | . | - | - | . | -
CNC(=S)N(C)[C@H]1c2c(ccc3ccccc23)OC[C@H]1CO | - | - | - | - | ? | -60.4
O=c1[nH]c(SCc2nc3c(cnn3-c3ccccc3)c(=O)[nH]2)nc2ccccc12 | ? | - | - | - | . | -92.2
Cc1ccc(S(=O)(=O)N2CCC(C(=O)N3CCCC(C(F)(F)F)C3)CC2)cc1C (stereo unspecified) | ? | - | - | - | - | -
Clc1ccc(C2CC(c3ccco3)n3ncnc3N2)cc1Cl (stereo unspecified) | - | - | - | 11µM | ? | -
COc1ccccc1CNCCCCCCNCCCCCCCCNCCCCCCNCc1ccccc1OC | . | - | - | . | - | .
Cc1ccccc1C(=O)OCC(=O)Nc1cccc(S(=O)(=O)N2CCCCC2)c1 | . | - | - | . | - | -
Cc1ccc(C(=O)N2c3ccccc3Sc3ccccc32)cc1 | . | - | - | . | - | ?
CCOC(=O)c1cc(NC(=O)c2cnccn2)cc(C(=O)OCC)c1 | - | - | - | - | - | -93
Cc1cc(Cl)ccc1NC(=S)NCc1ccc(Cl)cc1 | ? | ? | - | - | ? | -
C/C(=N/NC(=O)c1ccc2c(c1)OCCO2)c1ccc([N+](=O)[O-])cc1 | - | - | - | - | - | -
Cc1ccccc1CNCc1ccc2c(c1)OCO2 | - | . | - | - | . | -
O=C(CCl)N1CCN2C(=O)c3ccccc3C12c1ccc(Cl)cc1 (stereo unspecified) | - | - | 10µM | 2.5µM | - | -115
S=c1[nH]nc(-c2ccc(Cl)cc2)n1-c1ccc(Cl)cc1 | - | - | - | - | - | -
O=C(COc1ccc(S(=O)(=O)N2CCOCC2)cc1)Nc1ccc(Cl)c(C(F)(F)F)c1 | ? | ? | . | - | ? | -
CSC1=NCCN1C(=O)c1c(F)cccc1Cl | - | - | - | - | - | -99.7
Cn1cnc([N+](=O)[O-])c1S(=O)(=O)c1cccc(Cl)c1 | ? | . | 25µM | 0.28µM | . | -
CN(C)c1ccc(NC(=O)CSCc2nc3c(nnn3Cc3ccc(F)cc3)c(=O)[nH]2)cc1 | - | . | - | 45µM | . | .
CN(C)CC1CCC/C(=C\c2ccc(OC(=O)c3ccc(Cl)cc3)cc2)C1=O (stereo unspecified) | 11.2µM | ? | ? | . | - | -96.9
COCCNC(=O)CN1CCC(NC(=O)Nc2ccc(C(F)(F)F)cc2)CC1 | 11µM! | . | - | - | . | -
CCOc1ccc(NS(=O)(=O)c2ccc(C(=O)N3CCCCCC3)cc2)cc1 | - | - | ? | - | - | ?
Cc1ccc2cc(C3CC(c4ccco4)=NN3C(=O)CCCC(=O)O)c(Cl)nc2c1 (stereo unspecified) | - | . | - | ? | . | ?
